Results from PubChem BioAssay AID1159580 (chemical genetic matrix, 2015).
In all, about 5,500 compounds went through this assay and about 2,000 (36%) were called active. Not shown: some 18% with an inconclusive outcome. This is one part of the list. A number with no mark means an inactive call. Rule as the data show it: active = normalized growth mostly below about 0.91 (no sharp cut-off); inconclusive = no clear call, values can overlap the other calls; inactive = mostly above about 0.92.

Experiment: chemical genetic growth profiling, strain panel (AID 1159580);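 also: tested at 20 µM; growth read once vehicle control cultures reached saturation at 30 °C; 1 = growth at the plate median or of vehicle wells; lower values mean less growth of the strain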
Conditions: growth OD
[1] = S. cerevisiae deletion strains, locus YAL013W, strain DEP1, hits give low values
[2] = S. cerevisiae deletion strains, locus YBR229C, strain ROT2, hits give low values
[3] = S. cerevisiae deletion strains, locus YDL101C, strain DUN1, hits give low values
[4] = S. cerevisiae deletion strains, locus YGR078C, strain PAC10, hits give low values
[5] = S. cerevisiae deletion strains, locus YJR043C, strain POL32, hits give low values
[6] = S. cerevisiae deletion strains, locus YKL190W, strain CNB1, hits give low values
[7] = S. cerevisiae deletion strains, locus YLR039C, strain RIC1, hits give low values
[8] = S. cerevisiae deletion strains, locus YLR262C, strain YPT6, hits give low values
[9] = S. cerevisiae deletion strains, locus YMR263W, strain SAP30, hits give low values
[10] = S. cerevisiae deletion strains, locus YMR307W, strain GAS1, hits give low values
[11] = S. cerevisiae deletion strains, locus YNL128W, strain TEP1, hits give low values
[12] = S. cerevisiae deletion strains, locus YOL006C, strain TOP1, hits give low values
[13] = S. cerevisiae deletion strains, locus YPL055C, strain LGE1, hits give low values
[14] = S. cerevisiae deletion strains, locus YPL241C, strain CIN2, hits give low values
[15] = S. cerevisiae strains, strain wild type, hits give low values
[16] = S. cerevisiae deletion strains, locus YDR150W, strain NUM1, hits give low values
[17] = S. cerevisiae deletion strains, locus YEL061C, strain CIN8, hits give low values
[18] = S. cerevisiae deletion strains, locus YHR030C, strain SLT2, hits give low values
[19] = S. cerevisiae deletion strains, locus YHR087W, strain rtc3, hits give low values
[20] = S. cerevisiae deletion strains, locus YJR075W, strain HOC1, hits give low values
[21] = S. cerevisiae deletion strains, locus YLR058C, strain SHM2 (second series), hits give low values
[22] = S. cerevisiae deletion strains, locus YLR085C, strain ARP6, hits give low values
[23] = S. cerevisiae deletion strains, locus YML094W, strain GIM5, hits give low values
[24] = S. cerevisiae deletion strains, locus YMR219W, strain ESC1, hits give low values
[25] = S. cerevisiae deletion strains, locus YNL153C, strain GIM3, hits give low values
[26] = S. cerevisiae deletion strains, locus YNL298W, strain CLA4 (second series), hits give low values
[27] = S. cerevisiae deletion strains, locus YNL322C, strain KRE1, hits give low values
[28] = S. cerevisiae deletion strains, locus YNR030W, strain Alg12, hits give low values
[29] = S. cerevisiae deletion strains, locus YPR135W, strain CTF4, hits give low values

COc1cc(/C=C/C=O)cc(OC)c1OC
normalized growth [1]: 1.03 | normalized growth (S. cerevisiae deletion strains, locus YBR021W, strain FUR4, hits give low values): 1.01 | normalized growth [2]: 1.01 | normalized growth (S. cerevisiae deletion strains, locus YCL029C, strain bik1, hits give low values): 1.03 | normalized growth (S. cerevisiae deletion strains, locus YDL035C, strain GPR1, hits give low values): 1.04 | normalized growth (S. cerevisiae deletion strains, locus YDL074C, strain BRE1, hits give low values): 1.07 | normalized growth [3]: 1.02 | normalized growth (S. cerevisiae deletion strains, locus YDL185W, strain tfp1, hits give low values): 1 | normalized growth (S. cerevisiae deletion strains, locus YDL192W, strain arf1, hits give low values): 1.02 | normalized growth (S. cerevisiae deletion strains, locus YDR101C, strain arx1, hits give low values): 1.02 | normalized growth (S. cerevisiae deletion strains, locus YDR162C, strain NBP2, hits give low values): 1.07 | normalized growth (S. cerevisiae deletion strains, locus YDR318W, strain mcm21, hits give low values): 1.03 | normalized growth (S. cerevisiae deletion strains, locus YDR388W, hits give low values): 1.01 | normalized growth (S. cerevisiae deletion strains, locus YDR502C, strain sam2, hits give low values): 1.02 | normalized growth (S. cerevisiae deletion strains, locus YER110C, hits give low values): 1 | normalized growth (S. cerevisiae deletion strains, locus YER155C, strain BEM2, hits give low values): 1.02 | normalized growth (S. cerevisiae deletion strains, locus YER167W, strain BCK2, hits give low values): 1.02 | normalized growth (S. cerevisiae deletion strains, locus YGL078C, strain dbp3, hits give low values): 1.01 | normalized growth (S. cerevisiae deletion strains, locus YGL086W, strain mad1, hits give low values): 1.02 | normalized growth (S. cerevisiae deletion strains, locus YGL248W, strain PDE1, hits give low values): 1.04 | normalized growth [4]: 1.04 | normalized growth (S. cerevisiae deletion strains, locus YGR135W, strain pre9, hits give low values): 0.998 | normalized growth (S. cerevisiae deletion strains, locus YGR252W, strain gcn5, hits give low values): 1.03 | normalized growth (S. cerevisiae deletion strains, locus YHR079C, strain IRE1 (second series), hits give low values): 1 | normalized growth (S. cerevisiae deletion strains, locus YHR094C, strain hxt1, hits give low values): 0.995 | normalized growth (S. cerevisiae deletion strains, locus YHR129C, strain ARP1, hits give low values): 1.02 | normalized growth (S. cerevisiae deletion strains, locus YHR200W, strain rpn10, hits give low values): 1.01 | normalized growth (S. cerevisiae deletion strains, locus YIL066C, strain RNR3, hits give low values): 1.02 | normalized growth (S. cerevisiae deletion strains, locus YIL073C, strain SPO22, hits give low values): 1.06 | normalized growth (S. cerevisiae deletion strains, locus YIL125W, strain kgd1, hits give low values): 1 | normalized growth (S. cerevisiae deletion strains, locus YIR030C, strain dcg1, hits give low values): 1.01 | normalized growth (S. cerevisiae deletion strains, locus YJL095W, strain BCK1, hits give low values): 1.06 | normalized growth (S. cerevisiae deletion strains, locus YJL134W, strain LCB3, hits give low values): 1.01 | normalized growth (S. cerevisiae deletion strains, locus YJL168C, strain set2, hits give low values): 0.997 | normalized growth (S. cerevisiae deletion strains, locus YJL187C, strain SWE1 (second series), hits give low values): 1.04 | normalized growth [5]: 1.06 | normalized growth (S. cerevisiae deletion strains, locus YKL009W, strain mrt4, hits give low values): 1.01 | normalized growth (S. cerevisiae deletion strains, locus YKL068W, hits give low values): 0.994 | normalized growth (S. cerevisiae deletion strains, locus YKL085W, strain MDH1 (second series), hits give low values): 1.01 | normalized growth (S. cerevisiae deletion strains, locus YKL085W, strain MDH1, hits give low values): 1.01 | normalized growth [6]: 1.01 | normalized growth (S. cerevisiae deletion strains, locus YKR001C, strain vps1, hits give low values): 1.07 | normalized growth [7]: 1.14 | normalized growth (S. cerevisiae deletion strains, locus YLR058C, strain SHM2, hits give low values): 1.03 | normalized growth (S. cerevisiae deletion strains, locus YLR102C, strain apc9, hits give low values): 0.999 | normalized growth [8]: 1.13 | normalized growth (S. cerevisiae deletion strains, locus YLR268W, strain sec22, hits give low values): 1.03 | normalized growth (S. cerevisiae deletion strains, locus YLR342W, strain FKS1 (second series), hits give low values): 1.09 | normalized growth (S. cerevisiae deletion strains, locus YLR371W, strain rom2, hits give low values): 0.991 | normalized growth (S. cerevisiae deletion strains, locus YLR418C, strain cdc73, hits give low values): 1.02 | normalized growth (S. cerevisiae deletion strains, locus YML016C, strain PPZ1, hits give low values): 1.02 | normalized growth (S. cerevisiae deletion strains, locus YML032C, strain rad52, hits give low values): 1.03 | normalized growth (S. cerevisiae deletion strains, locus YML124C, strain tub3, hits give low values): 0.996 | normalized growth (S. cerevisiae deletion strains, locus YMR078C, strain ctf18, hits give low values): 0.994 | normalized growth (S. cerevisiae deletion strains, locus YMR223W, strain ubp8, hits give low values): 1.01 | normalized growth [9]: 1.03 | normalized growth [10]: 1.06 | normalized growth (S. cerevisiae deletion strains, locus YNL067W, strain RPL9B, hits give low values): 1.03 | normalized growth [11]: 1.03 | normalized growth (S. cerevisiae deletion strains, locus YNL233W, strain BNI4, hits give low values): 1.04 | normalized growth (S. cerevisiae deletion strains, locus YNL250W, strain rad50, hits give low values): 1 | normalized growth (S. cerevisiae deletion strains, locus YNL271C, strain bni1, hits give low values): 1 | normalized growth (S. cerevisiae deletion strains, locus YNL298W, strain CLA4, hits give low values): 0.995 | normalized growth (S. cerevisiae deletion strains, locus YNL307C, strain MCK1, hits give low values): 1 | normalized growth (S. cerevisiae deletion strains, locus YNR052C, strain pop2, hits give low values): 1 | normalized growth [12]: 1.22 | normalized growth (S. cerevisiae deletion strains, locus YOL012C, strain htz1): 0.967 | normalized growth (S. cerevisiae deletion strains, locus YOL147C, strain pex11, hits give low values): 1.01 | normalized growth (S. cerevisiae deletion strains, locus YOR061W, strain CKA2, hits give low values): 1.04 | normalized growth (S. cerevisiae deletion strains, locus YOR069W, strain VPS5, hits give low values): 1.01 | normalized growth (S. cerevisiae deletion strains, locus YOR136W, strain idh2, hits give low values): 1.01 | normalized growth (S. cerevisiae deletion strains, locus YOR144C, strain elg1, hits give low values): 0.998 | normalized growth (S. cerevisiae deletion strains, locus YOR184W, strain ser1, hits give low values): 1.07 | normalized growth (S. cerevisiae deletion strains, locus YOR316C, strain cot1, hits give low values): 0.988 | normalized growth [13]: 1.08 | normalized growth [14]: 1.01 | normalized growth (S. cerevisiae deletion strains, locus YPR119W, strain clb2, hits give low values): 0.995 | normalized growth (S. cerevisiae deletion strains, locus YPR141C, strain kar3, hits give low values): 1 | normalized growth (S. cerevisiae deletion strains, locus YPR163C, strain tif3, hits give low values): 1.02 | normalized growth (S. cerevisiae deletion strains, locus YPR167C, strain met16, hits give low values): 1.01 | normalized growth (S. cerevisiae deletion strains, strain wtn01, hits give low values): 1.03 | normalized growth [15]: 1.05

COc1cc(/C=C2/N=C(c3ccccc3I)OC2=O)cc(OC)c1OC
normalized growth [1]: 1 | normalized growth [2]: 1.01 | normalized growth (S. cerevisiae deletion strains, locus YCL061C, strain MRC1, hits give low values): 1.01 | normalized growth [3]: 1.03 | normalized growth [16]: 0.888 | normalized growth [17]: 0.984 | normalized growth [4]: 1 | normalized growth (S. cerevisiae deletion strains, locus YGR229C, strain SMI1, hits give low values): 0.981 | normalized growth [18]: 0.956 | normalized growth [19]: 1.01 | normalized growth [5]: 1 | normalized growth [20]: 1.01 | normalized growth [6]: 0.995 | normalized growth [7]: 0.964 | normalized growth [21]: 0.996 | normalized growth [22]: 1.01 | normalized growth [8]: 0.947 | normalized growth [23]: 1.02 | normalized growth [24]: 1 | normalized growth [9]: 1 | normalized growth [10]: 0.961 | normalized growth [25]: 1.01 | normalized growth [26]: 1.01 | normalized growth [27]: 0.994 | normalized growth [28]: 0.982 | normalized growth [12]: 0.998 | normalized growth [13]: 1.12 | normalized growth [14]: 0.967 | normalized growth [29]: 0.903 | normalized growth [15]: 0.989

COc1cc(/C=C2/SC(=S)NC2=O)cc(OC)c1OC
normalized growth [1]: 0.915 (active) | normalized growth [2]: 0.894 (active) | normalized growth [3]: 0.865 (active) | normalized growth [16]: 0.897 | normalized growth [17]: 0.977 | normalized growth [4]: 0.877 (active) | normalized growth [18]: 0.87 | normalized growth [19]: 0.911 | normalized growth [5]: 0.948 | normalized growth [20]: 0.822 (active) | normalized growth [7]: 0.725 (active) | normalized growth [21]: 0.919 (active) | normalized growth [22]: 0.845 | normalized growth [8]: 0.73 (active) | normalized growth [23]: 0.969 | normalized growth [24]: 0.926 (active) | normalized growth [9]: 0.901 (active) | normalized growth [10]: 0.887 | normalized growth [11]: 0.977 | normalized growth [25]: 0.92 (active) | normalized growth [26]: 0.912 | normalized growth [27]: 0.926 (active) | normalized growth [28]: 0.922 | normalized growth [13]: 0.881 | normalized growth [14]: 0.885 | normalized growth [29]: 0.809
